# Source: the supplement of paper PMC9694430
# Structures can show the parent of a compound that is named as a salt.
# Columns and labels:
# Experiment in all cases: thermal shift delta Tm vs DMSO control; higher = stronger stabilization (binding)
# Details in all cases: 12.5 µM; protein concentration 2 µM
# LOC_OS04G57630-cb004 = tested on: LOC_OS04G57630-cb004
# Procedure, shortened: (§1)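 The melting temperature shift given here is a triplicate mean, measured against protein that received only DMSO. Melting temperatures came from Boltzmann fits of differential scanning fluorimetry data on E. coli-expressed, purified rice kinase domain constructs. Each 19.5 μl well contained 2 μM kinase, 100 mM potassium phosphate pH 7.5, 150 mM NaCl, 10% glycerol, 5 × SYPRO Orange and compound in DMSO. Plates were scanned from 25°C to 95°C at 0.05°C/s.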
# LOC_OS05G07850-cb002 = tested on: LOC_OS05G07850-cb002
# Procedure, shortened: as §1
# LOC_OS05G16824-cb004 = tested on: LOC_OS05G16824-cb004
# Procedure, shortened: as §1
# LOC_OS05G28520-cb001 = tested on: LOC_OS05G28520-cb001
# Procedure, shortened: as §1
# LOC_OS05G30820-cb001 = tested on: LOC_OS05G30820-cb001
# Procedure, shortened: as §1
# LOC_OS05G43570-cb004 = tested on: LOC_OS05G43570-cb004
# Procedure, shortened: as §1
# LOC_OS06G16330-cb003 = tested on: LOC_OS06G16330-cb003
# Procedure, shortened: as §1
# LOC_OS06G22820-cb001 = tested on: T1, LOC_OS06G22820-cb001
# T1 sequence (whole entry): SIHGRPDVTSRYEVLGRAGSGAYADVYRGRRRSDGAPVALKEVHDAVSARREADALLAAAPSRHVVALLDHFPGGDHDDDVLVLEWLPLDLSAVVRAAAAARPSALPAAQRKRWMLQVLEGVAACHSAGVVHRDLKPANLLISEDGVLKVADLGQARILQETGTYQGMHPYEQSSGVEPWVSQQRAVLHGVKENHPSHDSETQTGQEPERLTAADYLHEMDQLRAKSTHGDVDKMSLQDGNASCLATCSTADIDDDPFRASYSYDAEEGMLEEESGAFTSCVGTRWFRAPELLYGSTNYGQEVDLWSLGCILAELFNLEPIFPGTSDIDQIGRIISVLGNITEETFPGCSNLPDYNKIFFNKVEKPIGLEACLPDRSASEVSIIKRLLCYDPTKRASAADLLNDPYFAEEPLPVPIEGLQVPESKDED
# Procedure, shortened: as §1
# LOC_OS07G06570-cb004 = tested on: LOC_OS07G06570-cb004
# Procedure, shortened: as §1
# LOC_OS07G07230-cb001 = tested on: LOC_OS07G07230-cb001
# Procedure, shortened: as §1
# Sequence of LOC_OS06G16330-cb003 (as listed by the source): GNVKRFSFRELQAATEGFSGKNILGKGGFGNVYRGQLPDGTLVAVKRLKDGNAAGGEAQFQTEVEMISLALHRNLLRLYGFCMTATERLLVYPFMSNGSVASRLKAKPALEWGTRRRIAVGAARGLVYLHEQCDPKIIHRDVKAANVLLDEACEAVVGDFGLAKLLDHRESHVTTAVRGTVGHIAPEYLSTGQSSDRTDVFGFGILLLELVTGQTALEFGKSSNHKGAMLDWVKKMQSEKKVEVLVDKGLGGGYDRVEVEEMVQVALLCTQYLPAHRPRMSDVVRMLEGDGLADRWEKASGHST
SMILES,thermal shift delta Tm (LOC_OS04G57630-cb004) [°C],thermal shift delta Tm (LOC_OS05G07850-cb002) [°C],thermal shift delta Tm (LOC_OS05G16824-cb004) [°C],thermal shift delta Tm (LOC_OS05G28520-cb001) [°C],thermal shift delta Tm (LOC_OS05G30820-cb001) [°C],thermal shift delta Tm (LOC_OS05G43570-cb004) [°C],thermal shift delta Tm (LOC_OS06G16330-cb003) [°C],thermal shift delta Tm (LOC_OS06G22820-cb001) [°C],thermal shift delta Tm (LOC_OS07G06570-cb004) [°C],thermal shift delta Tm (LOC_OS07G07230-cb001) [°C]
COc1ccc(-c2ccc3ncc4c(c3c2)n(-c2ccc(N3CCNCC3)c(C(F)(F)F)c2)c(=O)n4C)cn1,0.96,10.2,2.52,0.28,0.54,0.36,4.63,0.38,0.59,0.06
O=C1Nc2ccc(I)cc2/C1=C/c1cc(Br)c(O)c(Br)c1,-0.66,7.59,-3.03,2.07,1.54,0.73,1.63,0.94,1.22,1.47
COc1cc(N2CCN(C)CC2)ccc1Nc1ncc2c(n1)N(C)c1ccccc1C(=O)N2,0.23,3.08,-1.75,0.12,0.51,0.36,1.14,0.34,0.21,0.21
Cc1cn(-c2cc(NC(=O)c3ccc(C)c(Nc4nccc(-c5cccnc5)n4)c3)cc(C(F)(F)F)c2)cn1 [Nilotinib (AMN-107)],-0.2,-0.28,-8.56,0.53,0.44,0.26,-0.09,0.72,0.96,0.47
O=C(c1ccc(/C=C/c2n[nH]c3ccccc23)cc1)N1CCNCC1,3.95,9.5,10.5,2.59,1.8,0.66,7.34,0.53,1.15,0.03
C=CC(=O)N1CCN(CCCn2c(=O)c(-c3c(Cl)c(OC)cc(OC)c3Cl)cc3cnc(NC)nc32)CC1,0.34,0.01,3.63,-0.19,0.06,0.18,-0.29,0.15,0.73,1.75
COc1cc2ncnc(Nc3cccc(Cl)c3)c2cc1OC [AG-1478 (Tyrphostin AG-1478)],0.54,10.9,0.02,0.3,0.62,0.52,5.45,0.8,0.35,0.01
NC(=O)c1cnc(N[C@@H]2CCCC[C@@H]2N)nc1Nc1cccc(-n2nccn2)c1,0.91,6.88,6.77,-0.14,2.09,0.39,5.31,0.77,1.27,0.71
CC(C)(C)c1nc(-c2cccc(NS(=O)(=O)c3c(F)cccc3F)c2F)c(-c2ccnc(N)n2)s1,1.63,9.38,8.29,0.83,3.66,0.62,3.39,0.62,0.8,0.6
O=C(NOCC1CC1)c1ccc(F)c(F)c1Nc1ccc(I)cc1Cl,0.14,1.54,2.02,1.8,0.63,1.06,0.69,1.27,1.57,0.31
C[C@H]1CNCCCN1S(=O)(=O)c1cccc2cncc(F)c12 [Ripasudil (K-115) hydrochloride dihydrate],0.43,3.53,-0.98,0.51,0.26,0.76,0.41,0.46,0.19,0.2
COc1cc2nccc(Oc3ccc(NC(=O)Nc4cc(C)on4)c(Cl)c3)c2cc1OC [Tivozanib (AV-951)],3.28,9.77,2.86,2.41,0.62,0.21,10.8,0.55,0.52,-0.04
CCNC(=O)Nc1ccc(-c2nc3c(c(N4CCOC[C@@H]4C)n2)CCN(C2COC2)C3)cc1,0.05,0.56,-1.52,0,0.54,0.3,0.18,0.27,1.06,0.66
Cc1cc(Nc2cc(N3CCN(C)CC3)nc(/C=C/c3ccccc3)n2)n[nH]1,3.73,11.7,11.2,7.06,1.8,0.82,5.06,0.17,1.23,0.9
CNC(=O)c1ccc(C)c(-n2c(C)cc(OCc3ccc(F)cc3F)c(Br)c2=O)c1,0.7,0.4,0.62,0.4,0.44,0.56,0.1,0.38,0.59,-0.01
CO[C@H]1C[C@@H]2CC[C@@H](C)[C@@](O)(O2)C(=O)C(=O)N2CCCC[C@H]2C(=O)O[C@H]([C@H](C)C[C@@H]2CC[C@@H](OC(=O)C(C)(CO)CO)[C@H](OC)C2)CC(=O)[C@H](C)/C=C(\C)[C@@H](O)[C@@H](OC)C(=O)[C@H](C)C[C@H](C)/C=C/C=C/C=C/1C,-0.25,0.18,-4.25,0.46,0.38,0.24,-0.27,0.76,0.91,0.12
COCCOc1ccc2c(c1)ncn2-c1ccc2cccc(N3CCC(N)CC3)c2n1,6.59,16.7,12.6,-0.07,1.5,0.49,7.19,0.77,1.03,0.19
